High-throughput results (PubChem)
TR SRC2 fluor cs: Total Fluorescence Counterscreen for Inhibitors of the Interaction of Thyroid Hormone Receptor and Steroid Receptor Coregulator 2 | TRb/SRC2 Texas Red total fluorescence interference | Potency, µM (top dose mostly 106 µM), without a hit: at the highest dose fluorescence change, negative = quenching | hit rate 0.29% among 280,000; active = well fitted curve in either direction with a large enough effect; inconclusive = small, poorly fitted or top-dose-only effect
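Human TRb ligand-binding domain at 0.6 uM with 20 nM Texas Red SRC2 peptide in Tris buffer containing 1 uM T3 and 5% DMSO, incubated with compound 5 h at ambient temperature. Total fluorescence (555/632 nm) calculated as parallel + 2 × perpendicular.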
Tau fluor cs: Counterscreen qHTS for Inhibitors of Tau Fibril Formation, Fluorescence Polarization | Potency, µM (titrated, usually from 57.7 µM), for the others: top-dose activity change, negative = decrease | tau K18 P301L Alexa594 fluorescence, heparin fibrillization | hit rate 0.93% among 280,000; also: nearly all actives have a fitted effect of over 55% in size
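Human tau K18 P301L (15 uM unlabeled, 0.24 uM Alexa 594-labeled) in 100 mM sodium acetate pH 7 with 20 uM heparin, 6 hr at 37 C. ThT 30 uM added, 1 hr ambient; Alexa 594 FP and total fluorescence read at 555/632 nm.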
Tau fibril FP: qHTS for Inhibitors of Tau Fibril Formation, Fluorescence Polarization | Microtubule-associated protein tau (Homo sapiens), P10636 | K18 P301L tau heparin fibrillization, Alexa594 FP, 6 h | Potency, µM (top dose mostly 57.7 µM), for inactives: at the highest dose activity, negative = inhibition, most hits filed as inhibitors | hit rate 0.39% among 280,000 | AID 1468, 2008; also: nearly all actives have a fitted effect of over 55% in size
Target sequence (P10636 561-689 P618L limits assumed): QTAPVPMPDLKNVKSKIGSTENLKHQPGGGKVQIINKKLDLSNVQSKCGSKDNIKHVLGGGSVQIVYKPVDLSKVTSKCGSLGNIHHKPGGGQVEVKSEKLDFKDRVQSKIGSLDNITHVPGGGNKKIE
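K18 P301L tau (15 uM unlabeled/0.24 uM Alexa 594-labeled, final) + compound + heparin 20 uM final; 100 mM NaOAc pH 7; 6 hr 37 C; ThT 30 uM final added, 1 hr RT; FP ex 555/em 632 nm.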
TRb SRC2 PPI: qHTS for Inhibitors of the Interaction of Thyroid Hormone Receptor and Steroid Receptor Coregulator 2; Thyroid hormone receptor beta (Homo sapiens), P10828; TRbeta-SRC2 peptide binding, fluorescence polarization; receptor liganded with 1 µM T3; Potency, µM (highest dose often 106 µM), for inactives: at the highest dose activity change, negative = inhibition, most hits filed as inhibitors; hit rate 0.065% among 280,000;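 also: plate controls were bound peptide for no effect and peptide without receptor for full effect; nearly all actives have a fitted effect of over 50% in size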
Target sequence (P10828 whole entry, looked up): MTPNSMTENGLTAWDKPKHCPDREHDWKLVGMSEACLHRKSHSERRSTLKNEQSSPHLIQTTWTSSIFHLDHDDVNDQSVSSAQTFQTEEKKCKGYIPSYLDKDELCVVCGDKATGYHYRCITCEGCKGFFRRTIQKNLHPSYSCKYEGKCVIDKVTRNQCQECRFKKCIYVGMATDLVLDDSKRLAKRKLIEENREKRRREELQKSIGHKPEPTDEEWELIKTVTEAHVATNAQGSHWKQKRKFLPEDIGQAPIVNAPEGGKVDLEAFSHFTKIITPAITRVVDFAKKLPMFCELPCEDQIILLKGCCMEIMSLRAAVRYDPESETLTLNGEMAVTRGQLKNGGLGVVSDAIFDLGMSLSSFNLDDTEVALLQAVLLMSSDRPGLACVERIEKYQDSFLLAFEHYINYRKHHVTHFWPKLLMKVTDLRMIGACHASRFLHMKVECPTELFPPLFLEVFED
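Human TRb ligand-binding domain (0.6 uM) is mixed with 20 nM Texas Red SRC2 peptide and 1 uM T3; after compound addition and 5 hr at ambient temperature, polarization is measured and normalized to unbound and bound controls.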
Tau fibril ThT: qHTS for Inhibitors of Tau Fibril Formation, Thioflavin T Binding; recombinant tau K18 P301L, heparin-induced fibrillization, ThT fluorescence; Potency, µM (highest dose often 57.4 µM), for the others: at the highest dose activity, negative = inhibition, usual class: inhibitors; hit rate 2.1% among 270,000; AID 1460, 2008; also: nearly all actives have a fitted effect of over 55% in size
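ThT emission at 510 nm, taken 1 hr after adding 30 uM dye, quantifies aggregates formed when 20 uM heparin acts on human tau K18 P301L for 6 hr at 37 C.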
* hit, by the source's call; [ ] = dose if it differs, or a comment. Compounds with a hit are over-represented: about 3% of the library has one in this group of screens. Unless noted, calls follow the shape of the dose curve; as a rule, active = well fitted curve in the direction sought with a large enough effect; inconclusive = small, poorly fitted or top-dose-only effect, or another doubt; inactive = no such curve, though single readings can be large; an effect the other way counts as inactive or inconclusive. Unless noted, % is scaled to controls: 0 for no effect and ±100 for the full control effect; potency is read from the fitted curve at half-maximal effect.

COc1ccc(OC)c(NC(=O)CCCc2nnc3n(C(C)C)c(=O)c4sccc4n23)c1 was read as TR SRC2 fluor cs -0.1%, Tau fluor cs -12.2%, Tau fibril FP -1.3%, TRb SRC2 PPI -2.1% and Tau fibril ThT -9.6%.
O=C(CCCN1C(=O)/C(=C/c2cccs2)SC1=S)Nc1ccc(O)c(C(=O)O)c1 was read as TR SRC2 fluor cs -3.9%, Tau fluor cs inconclusive, Tau fibril FP 0.5%, TRb SRC2 PPI 0.6% and Tau fibril ThT 8.91µM*.
For COc1cccc([C@@H]2Oc3ccc(Br)cc3C[C@H]2OC(=O)NS(=O)(=O)c2ccc(C)cc2)c1 the results were TR SRC2 fluor cs -3.3%, Tau fluor cs -24.3%, Tau fibril FP inconclusive, TRb SRC2 PPI 0.7% and Tau fibril ThT -8.6%.
For S=C(NCCC(c1ccccc1)c1ccccc1)Nc1cccc(Cl)c1 the results were TR SRC2 fluor cs -0.5%, Tau fluor cs 7.08µM*[quencher], Tau fibril FP 14.1µM*, TRb SRC2 PPI -15.1% and Tau fibril ThT 17.9%.
C=CCSc1nnc(-c2ccccc2N=Cc2c(C)[nH]n(-c3ccccc3)c2=O)c(=O)[nH]1 was read as TR SRC2 fluor cs -3.1%, Tau fluor cs -17.7%, Tau fibril FP -8.6%, TRb SRC2 PPI 2.3% and Tau fibril ThT inconclusive.
`COc1ccc(Cn2c(C(=O)O)c(CNC3CCC(C)CC3)c3ccc(C)cc32)cc1` (stereo not given) gave TR SRC2 fluor cs -2.5%, Tau fluor cs -3.9%, Tau fibril FP 10.6%, TRb SRC2 PPI 2.6% and Tau fibril ThT -6.3%.
Screening CCOc1ccc(CCNC(=O)c2ccc3[nH]c(C)c(C)c3c2)cc1 returned TR SRC2 fluor cs -0.2%, Tau fluor cs 25.1µM*[quencher], Tau fibril FP 15.7%, TRb SRC2 PPI 0.3% and Tau fibril ThT inconclusive.
Screening CC(C)C[C@H](N)CSSC[C@@H](N)CC(C)C returned TR SRC2 fluor cs 0.0%, Tau fluor cs -15.2%, Tau fibril FP inconclusive, TRb SRC2 PPI -4.4% and Tau fibril ThT 5.01µM*.
Screening Fc1ccccc1-c1ccc(/C=N/Nc2nc3ccccc3[nH]2)o1 returned TR SRC2 fluor cs -0.5%[53 µM], Tau fluor cs 14.1µM*[quencher], Tau fibril FP 9.3%, TRb SRC2 PPI 5.1%[53 µM] and Tau fibril ThT 6.31µM*.
Cc1ccc(N=Nc2c(O)ccc3ccccc23)c(C)c1 was read as TR SRC2 fluor cs 44.7µM*[fluorescent] and TRb SRC2 PPI 39.8µM*.
CC(C)c1ccc(NC(=O)Cn2nnc(C(=O)NCc3ccc(Cl)cc3)c2N)cc1 was read as TR SRC2 fluor cs -4.0%, Tau fluor cs -3.8%, Tau fibril FP -13.7%, TRb SRC2 PPI 1.1% and Tau fibril ThT 0.4%.
For Cc1ccc(F)cc1NC(=O)Nc1cc(C(C)(C)C)nn1C the results were TR SRC2 fluor cs -2.2%, Tau fluor cs -26.6%, Tau fibril FP 5.4%, TRb SRC2 PPI -6.2% and Tau fibril ThT -4.6%.
`CCc1ccc(Nc2cc(C(=O)NCCCN3CCOCC3)c3ccccc3n2)cc1` gave TR SRC2 fluor cs -1.6%, Tau fluor cs 15.8µM*[quencher], Tau fibril FP inconclusive, TRb SRC2 PPI -4.6% and Tau fibril ThT inconclusive.
Screening CCOC(=O)/C(=C/c1ccc(N2CCC(c3ccccc3)=N2)cc1)C(C)=O returned TR SRC2 fluor cs -4.6%, Tau fluor cs 15.8µM*[quencher], Tau fibril FP -13.1%, TRb SRC2 PPI -10.3% and Tau fibril ThT inconclusive.
For O=C1/C(=C/c2ccc([N+](=O)[O-])cc2)C=C(c2ccccc2)N1c1ccccc1 the results were TR SRC2 fluor cs -2.2%, Tau fluor cs -11.5%, Tau fibril FP -2.3%, TRb SRC2 PPI -0.3% and Tau fibril ThT -10.9%.
Cc1ccc2c(c1)c1c(c(=O)n(-c3cccc(Cl)c3)c(=O)n1C)n2C was read as TR SRC2 fluor cs -1.2%, Tau fluor cs 0.5%, Tau fibril FP 0.4%, TRb SRC2 PPI -2.4% and Tau fibril ThT 2.4%.
`Cc1[nH]nc2c1C(c1ccco1)C(C#N)=C(N)O2` (stereo not given) gave TR SRC2 fluor cs -0.5%, Tau fluor cs -0.6%, Tau fibril FP 5.9%, TRb SRC2 PPI -5.4% and Tau fibril ThT -8.2%.
For N/C(=C\C(=O)c1cc(Cl)ccc1O)C(Cl)(Cl)Cl the results were TR SRC2 fluor cs -4.6%, Tau fluor cs -24.7%, Tau fibril FP inconclusive, TRb SRC2 PPI -0.4% and Tau fibril ThT 17.8µM*.
`Oc1ccc(NC(=S)N=Nc2c(O)[nH]c3ccc(Br)cc23)cc1` gave TR SRC2 fluor cs -8.0%, Tau fluor cs 15.8µM*[quencher], Tau fibril FP -2.3%, TRb SRC2 PPI -1.8% and Tau fibril ThT 5.01µM*.
Screening O=C(Nc1cccc(Cl)c1)C1=Cc2cc(Cl)ccc2OC1 returned TR SRC2 fluor cs -2.4%, Tau fluor cs inconclusive, Tau fibril FP inconclusive, TRb SRC2 PPI 6.0% and Tau fibril ThT -17.7%.
Screening CCOC(=O)c1cccc(NC(=O)NCc2ccc3c(c2)CCN3C(=O)CC)c1 returned TR SRC2 fluor cs -4.9%, Tau fluor cs 17.8µM*[quencher], Tau fibril FP inconclusive, TRb SRC2 PPI 6.2% and Tau fibril ThT inconclusive.
For Cc1c(C(=O)Nc2ccc(F)cc2F)oc2c1-c1nn(Cc3c(F)cccc3Cl)cc1CC2 the results were TR SRC2 fluor cs -1.7%, Tau fluor cs 1.7%, Tau fibril FP -0.3%, TRb SRC2 PPI -2.2% and Tau fibril ThT -6.2%.
For O=C(CCCN1C(=O)/C(=C\c2cccs2)SC1=S)Nc1ccc(C(=O)O)cc1 the results were TR SRC2 fluor cs -3.0%, Tau fluor cs -24.3%, Tau fibril FP -0.9%, TRb SRC2 PPI 3.9% and Tau fibril ThT inconclusive.
COc1ccc(-c2ccc(/C=C3/C(=N)N4C=CSC4=NC3=O)o2)c([N+](=O)[O-])c1 was read as TR SRC2 fluor cs inconclusive, Tau fluor cs inconclusive, Tau fibril FP -16.0%, TRb SRC2 PPI 1.7% and Tau fibril ThT 1.78µM*.
Screening CC(=O)N1CCCc2cc(S(=O)(=O)N(C)CC(=O)Nc3ccc(C)cc3C)ccc21 returned TR SRC2 fluor cs -1.6%, Tau fluor cs -9.0%, Tau fibril FP -2.8%, TRb SRC2 PPI 1.7% and Tau fibril ThT -0.8%.
Screening COc1cc(/C=N\Nc2nc3ccccc3[nH]2)cc(OC)c1OC returned TR SRC2 fluor cs -1.2%, Tau fluor cs 4.7%, Tau fibril FP -2.7%, TRb SRC2 PPI 11.6% and Tau fibril ThT inconclusive.
Screening COCc1cc(=O)n2[nH]c(-c3ccsc3-n3c(C)ccc3C)cc2n1 returned TR SRC2 fluor cs -19.9%, Tau fluor cs inconclusive, Tau fibril FP inconclusive, TRb SRC2 PPI 6.8% and Tau fibril ThT 22.4µM*.
